PLK1 PBD inh = PLK1 (human) polo-box domain binding inhibition; P53350; Plk1 PBD binding of FITC phosphopeptide, fluorescence polarization; actives 2.8% (n = 360,000); Potency, µM, without a hit: max response, negative = inhibition, actives largely listed as inhibitors; further: series mostly up to about 57 µM; nearly all actives have a fitted effect of over 65% in size
DT40 TDP1 CPT = DT40-hTDP1 cell growth loss with CPT; chicken DT40 Tdp1-/-;hTDP1 cells + 20 nM CPT, ATP luminescence, 48 h; Potency, µM (highest dose often 46.2 µM), inactives show at the highest dose activity change, negative = growth inhibition, hits mostly inhibitors; actives 12% (n = 420,000); further: nearly all actives have a fitted effect of over 55% in size
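Chicken DT40 Tdp1-/- cells complemented with human TDP1, 400 cells/well, exposed to compounds plus 20 nM camptothecin for at least 48 h at 37 C; viability read as ATP content by CellTiter-Glo luminescence.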
TDP1 cell noCPT = qHTS for Inhibitors of human tyrosyl-DNA phosphodiesterase 1 (TDP1): qHTS in cells in absence of CPT; Potency, µM (series often up to 46.2 µM), without a hit: at the top dose activity change, negative = growth inhibition, most hits filed as inhibitors; actives 15% (n = 420,000); AID 686978, 2013; DT40 Tdp1-/- hTDP1 cells, no CPT, ATP luminescence, 48 h; further: nearly all actives have a fitted effect of over 55% in size
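Stably hTDP1-transfected Tdp1-null chicken DT40 cells were treated with library compounds minus camptothecin and grown for at least 48 hr at 37 °C, after which cellular ATP was quantified by luminescence.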
VDR inhibitor = blocks the human vitamin D receptor; P11473; VDR-SRC2-3 peptide fluorescence polarization, 2 h; Potency, µM, without a hit: max response, negative = inhibition, most hits filed as inhibitors; actives 0.93% (n = 400,000)
Target sequence (P11473 whole entry, looked up): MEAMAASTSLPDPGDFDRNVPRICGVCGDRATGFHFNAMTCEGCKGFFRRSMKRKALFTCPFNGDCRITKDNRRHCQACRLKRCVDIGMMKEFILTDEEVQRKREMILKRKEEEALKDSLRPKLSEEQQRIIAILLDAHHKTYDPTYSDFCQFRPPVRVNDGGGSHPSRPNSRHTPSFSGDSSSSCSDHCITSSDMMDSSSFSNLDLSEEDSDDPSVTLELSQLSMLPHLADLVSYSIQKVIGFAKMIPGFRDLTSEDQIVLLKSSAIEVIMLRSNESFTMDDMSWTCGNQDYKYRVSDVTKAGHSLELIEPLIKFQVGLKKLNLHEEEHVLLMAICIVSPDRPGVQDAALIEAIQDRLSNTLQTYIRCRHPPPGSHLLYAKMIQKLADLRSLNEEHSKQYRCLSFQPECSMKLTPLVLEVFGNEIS
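Signal is fluorescence polarization, reporting how far test compounds block the interaction of VDR with the SRC2-3 coregulator peptide after a 2 h room-temperature incubation.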
GCN5L2 inh = inhibitors of human GCN5L2 histone acetyltransferase; GCN5L2 HAT assay, ThioGlo1 CoA-SH fluorescence; Potency, µM (highest dose often 58.9 µM), without a hit: top-dose activity change, negative = inhibition, actives largely listed as inhibitors; actives 0.21% (n = 390,000)
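ThioGlo1-coupled HAT assay: 20nM GCN5L2, 70uM acetyl-CoA, 75uM H3(1-25) peptide, pH 7.5. Fluorescence read at 340/540nm at start and after 20 min at room temperature.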
TDP1 inh = blocks human tyrosyl-DNA phosphodiesterase 1; Potency, µM (highest dose often 130 µM), without a hit: at the top dose activity change, negative = inhibition, actives largely listed as inhibitors; actives 0.28% (n = 350,000); Q9NUW8; AID 485290; recombinant TDP1, AlphaScreen DNA substrate cleavage; further: nearly all actives have a fitted effect of over 40% in size
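Recombinant human Tdp1 (E. coli-expressed, 1 nM final) preincubated with compounds 15 min at room temperature, then 5'-biotin/3'-phosphotyrosine-FITC DNA substrate (15 nM final) added for 5 min. AlphaScreen beads (10 ug/ml final) added 10 min; cleavage lowers signal.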
Active calls of the source: *; ? = inconclusive; / = not tested or not shown; [ ] = dose if it differs, or a comment. Most compounds without a hit are left out; they make up all but 18% or so of the library. The call rests on the fitted dose curve; in most records, active means well fitted curve in the direction sought with a large enough effect; inconclusive means small, poorly fitted or top-dose-only effect, or another doubt; inactive means no such curve, though single readings can be large; an effect the other way counts as inactive or inconclusive. On the % scale 0 is the no-effect control and ±100 the full control effect; potency means the concentration at half of the fitted maximal effect.

SMILES	PLK1 PBD inh	DT40 TDP1 CPT	TDP1 cell noCPT	VDR inhibitor	GCN5L2 inh	TDP1 inh
O=[N+]([O-])O[C@H]1CO[C@H]2[C@@H]1OC[C@H]2O	/	/	/	1.0%	-1.3%	-3.1%
CCOc1ccccc1OCC(=O)NN1Cc2ccccc2C1=N	-8.4%	1.1%	-6.4%	-3.6%	-4.0%	5.6%
CN(C)/C=C/c1c([N+](=O)[O-])c2ccc(O)cc2n1-c1ccccc1	0.4%	-19.2%	?	?	-19.0%	8.2%
CNC(=S)NNC(=O)c1noc(C)c1C(=O)N1CCN(C(c2ccccc2)c2ccccc2)CC1	-4.8%	-13.9%	-5.9%	12.3%	-6.9%	7.5%
O=C1/C(=C/c2ccccc2)CN(C(=O)CCN2CCOCC2)C/C1=C\c1ccccc1	-22.6%	1.64µM*	1.84µM*	?	/	/
CCCCNc1c(-c2ccc(OC)c(SC(C)CC)c2)nc2ccc(C)cn12 (stereo unspecified)	-9.2%	18.4µM*	18.4µM*	-14.7%	?	5.0%
Cc1ccc(S(=O)(=O)N(C)CC(=O)N2CCN(C(=O)c3ccco3)CC2)cc1	2.7%	-17.4%	-0.4%	-2.0%	1.8%	1.0%
CCCCC(=O)N1CCCC(c2nc(-c3cccc(OC)c3)no2)C1 (stereo unspecified)	5.5%	?	14.6µM*	0.3%	-0.7%	-3.0%
C[C@@H](c1ccccc1)N1C[C@@H](COCc2ccccc2)Oc2cc(N3CCC[C@@H]3CO)ccc2S1(=O)=O	-6.0%	?	?	/	/	/
COc1ccc(S(=O)(=O)N(C)C[C@H]2Oc3ncc(Br)cc3C(=O)N([C@@H](C)CO)C[C@@H]2C)cc1	-10.6%	?	11.6µM*	/	/	/
COc1cccc(CN(C)C(=O)c2ccc(OCC(=O)Nc3cccc(C(F)(F)F)c3)c(OC)c2)c1	-5.2%	10.3µM*	9.2µM*	-10.4%	-20.2%	4.5%
COc1ccc(C(C)=O)cc1CN1C(=O)C(Cc2ccccc2)ON=C1c1ncccc1C (stereo unspecified)	5.8%	20.6µM*	?	/	/	/
CCOC(=O)N1CCN(C(=O)Cn2ccc3c(OC)cccc3c2=O)CC1	-14.0%	-29.4%	?	-5.7%	-2.3%	/
COC(=O)c1ccccc1NC=C1C(=O)OC2(CCCCC2)OC1=O	4.23µM*	-16.6%	-17.0%	18.3%	-4.6%	6.6%
CCN(CC)CCNC(=S)Nc1ccc2nc(N3CCCC3)cc(C)c2c1	-11.3%	13µM*	10.3µM*	18.2%	-13.9%	3.5%
CN1C[C@@H]2[C@@H]3C(=O)N(C)C(=O)[C@@H]3[C@](Cc3ccccc3)(C1=O)N2C(=O)c1ccccc1	-3.8%	-5.6%	-1.5%	15.2%	/	/
O=C(Nc1nc(-c2ccccn2)cs1)c1cccc(S(=O)(=O)N2CCOCC2)c1	18.9µM*	4.11µM*	2.91µM*	?	-9.6%	-0.5%
CC[C@H](C)[C@H](NC(=O)[C@H](Cc1ccc(O)cc1)NC(=O)[C@@H]1CCCN1C(=O)[C@H](CCCN=C(N)N)NC(=O)[C@H](CCCN=C(N)N)NC(=O)[C@@H]1CCCN1C(=O)[C@H](CCCCN)NC(=O)[C@H](CC(N)=O)NC(=O)[C@H](CCC(N)=O)NC(=O)[C@H](Cc1ccc(O)cc1)NC(=O)[C@H](CC(C)C)NC(=O)[C@@H]1CCC(=O)N1)C(=O)N[C@@H](CC(C)C)C(=O)O	/	/	/	12.4%	-4.0%	6.9%
COc1ccc(/C=C/C(=O)NC(CCSC)C(=O)O)cc1 (stereo unspecified)	0.4%	24.7%	1.1%	-4.0%	-1.7%	1.2%
N/C(=N\C(=S)Nc1ccc2c(c1)OCO2)c1ccccc1	1.0%	?	?	/	/	/
CC(C)CN(C(=O)CCCOc1ccc(Cl)cc1Cl)c1c(N)n(Cc2ccccc2)c(=O)[nH]c1=O	-3.1%	?	25.9µM*	16.2%	0.1%	/
COc1ccc(OC)c(NC(=O)C2Cc3ccccc3CN2S(=O)(=O)c2ccc(F)cc2)c1 (stereo unspecified)	/	?	?	12.5%	-9.8%	3.7%
COC(=O)c1cc2oc3ccccc3c2n1Cc1c(F)cccc1Cl	/	-8.4%	-1.4%	-15.7%	-1.9%	2.0%
Cc1ccc(CNc2cc(C)nc3nc(-c4cccc(C)c4)nn23)cc1	/	/	/	8.2%	-8.3%	7.7%
O=C(NCCc1ccc(Cl)cc1)c1cc(-c2ccncc2)nc2ccccc12	-18.4%	?	?	-3.9%	-2.2%	/
SMILES	PLK1 PBD inh	DT40 TDP1 CPT	TDP1 cell noCPT	VDR inhibitor	GCN5L2 inh	TDP1 inh
CC(C)C[C@H](NC(=O)Nc1ccc(Oc2ccccc2)cc1)C(=O)O	-3.8%	-17.0%	-13.8%	-4.9%	-6.8%	0.0%
CCc1c(C(C)S(=O)(=O)c2ccc(C)cc2)[nH]c(=O)n1-c1ccc(C)cc1 (stereo unspecified)	26.7µM*	?	29.1µM*	?	1.5%	6.1%
CCCNC(=O)c1cc2c(c(-c3cccc(-c4ccccc4F)c3)n1)[C@H](CCO)N(C(=O)CC1CC1)C2	-11.1%	16.4µM*	16.4µM*	/	/	/
C=C(C)Cc1c(C)c(C#N)c2[nH]c3ccccc3n2c1=O	-6.2%	3.3%	?	6.4%	?	/
O=C(O)c1cc(O)c2c(c1)[C@H]([C@H]1c3cc(C(=O)O)cc(O)c3C(=O)c3c(O[C@@H]4OC(CO)C(O)C(O)C4O)cccc31)c1cccc(O[C@@H]3OC(CO)C(O)C(O)C3O)c1C2=O (stereo partly specified)	/	/	/	39.8µM*	1.78µM*	/
Cc1cnc(C(=O)NCc2c(C)ncc3c2CCN(C(=O)/C=C/c2cccs2)C3)cn1	/	0.0046µM*	-18.4%	/	/	/
CCN1CCc2c(sc(NC(=O)c3ccc(S(=O)(=O)N(C)C4CCCCC4)cc3)c2C(N)=O)C1	/	?	?	3.1%	-5.1%	5.2%
CC(=O)Nc1nc2c(s1)C(=O)NCCC2	-7.4%	12.3%	1.2%	-10.7%	7.3%	-3.5%
CSCCC(NC(=O)c1ccccc1)C(=O)Nc1ccc(NC(C)=O)cc1 (stereo unspecified)	/	/	/	/	4.3%	2.8%
Cc1ccc(Cl)cc1NC(=O)c1ccc(-c2nc(CSc3ccccc3)c(C)o2)cc1	/	9.2µM*	6.51µM*	16.6%	-0.7%	-5.6%
COc1cc2[nH]c(=S)nc(NC3CCCCCC3)c2cc1OC	-28.2%	?	?	?	-6.3%	8.0%
COc1ccc(/C=N/Nc2cc(C)nc(N3CCOCC3)n2)cc1	-2.6%	-7.9%	?	13.3%	-3.2%	0.0%
Cc1onc(-c2c(Cl)cccc2Cl)c1C(N)=O	-15.3%	?	-7.2%	9.4%	-9.0%	-5.6%
COc1ccc(NC(=O)CSc2c(C(C)C)cnc3c2c(=O)n(C)c(=O)n3C)c(OC)c1	/	23.1µM*	23.1µM*	9.1%	-0.5%	0.0%
Cc1ccc(NC(=O)CCS(=O)(=O)c2ccc(Br)s2)cc1	26.7µM*	-20.7%	?	-14.4%	-8.3%	-5.7%
O=C(Cc1nnc(NC(=O)Nc2ccccc2F)s1)NCc1ccccc1	0.6%	12.2%	-13.5%	1.5%	0.0%	5.2%
COc1ccc(CC(N)c2csc(NC(=O)Nc3cc(OC)ccc3OC)n2)cc1 (stereo unspecified)	-3.1%	5.17µM*	5.8µM*	/	/	/
CCCNC(=O)c1cc(C2CCCCN2S(C)(=O)=O)on1 (stereo unspecified)	-7.3%	-8.8%	-6.9%	/	/	/
COc1ccc(OC)c(NC(=O)C(CC(=O)O)NCc2ccco2)c1 (stereo unspecified)	-10.7%	-22.2%	15.9%	12.2%	3.16µM*	4.1%

Compound activity deposited in PubChem BioAssay by National Center for Advancing Translational Sciences (NCATS).
